# Pf Dd2 growth – blocks in vitro growth of P. falciparum Dd2; P. falciparum Dd2 growth, SYBR Green, 72 h; Potency, µM (series often up to 28.9 µM), inactives show at the top dose activity, negative = inhibition, actives largely listed as inhibitors; 120,000 compounds, 4.3% hits; active = well fitted inhibition curve with a large enough effect;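 note: plate controls were DMSO vehicle for no effect and reference drug for full effect; nearly all actives have a fitted effect of over 65% in size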
#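 Readout: SYBR Green fluorescence, 485 nm excitation, 535 nm emission, after ~16 h lysis at 37C. Before that, Dd2-infected red cells (2.5% hematocrit) grew 72 h with compound, 29 uM top final concentration.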
# Active calls of the source: *; i = inactive; [ ] = another dose, or the depositor's remark. The full list was thinned out, with hits kept by preference. Potency is the fitted concentration of half-maximal effect.
SMILES,Pf Dd2 growth
COc1ccc(NC(=O)OC[C@H]2C[C@@H]3CCN2C[C@@H]3c2cc(-c3ccccc3OC)nn2C)cc1,-25.7%
O=C(NCc1cccs1)c1nc(-c2cccnc2)c2cnccn12,11.2µM*
C=CCNC(=O)c1cccn2nccc12,10.7%[44.1 µM]
COc1ccc(NC(=O)CN2C(=O)NC3(CCOCC3)C2=O)c(OC)c1,51.0%
O=C(NCc1cccnc1)c1nc(-c2cccc(C(F)(F)F)c2)c2ccccn12,7.94µM*
O=C(NCc1cc2n(n1)CCNC2)C(c1ccccc1)C1CCCC1 (configuration not stated),-29.8%
O=C(NCCN1CCCCC1)c1ccc(-c2ccc(N3CCCCC3)nc2)cc1,-16.7%
O=C1Nc2ccccc2CN(Cc2ccc(C(F)(F)F)cc2)C12CCNCC2,6.31µM*
Cc1nc(N2CCN(C(=O)Cc3cccs3)CC2)cc(C(F)(F)F)n1,i
O=C(c1cncc(N2CCCC(CCc3cccc(F)c3)C2)n1)N1CCCCC1 (configuration not stated),11.2µM*
CCOC(=O)C1CCN(C(=O)c2cc3ccc4cccnc4c3[nH]2)CC1,15.6%
CC(C(=O)NC1CCN(c2cnn(C)c(=O)c2)CC1)c1ccccc1 (configuration not stated),0.0%
O=C(C1CCCCC1)N1CCCC2(CC(c3ccccn3)=NO2)C1 (configuration not stated),8.4%
CN1CCCCCCN(C(=O)NC2CCCCC2)[C@H]2CCC[C@H]2C1=O,i
Cn1ccc(C(=O)N2CC(COc3ccccc3)C3(C2)CN(c2ccccc2)C3)n1 (configuration not stated),-1.1%[44.1 µM]
COc1cc2nc(NCCc3cccc(C)c3)n3nc(-c4ccccc4)nc3c2cc1OC,0.501µM*
COc1ccc(C2c3[nH]c4ccc(OC)cc4c3CCN2C(=O)Nc2ccccc2)cc1 (configuration not stated),6.31µM*
Cc1nc(-c2ccc(F)cc2)cc([C@H]2CN3CC[C@H]2C[C@@H]3CNS(=O)(=O)Cc2ccccc2)n1,i
O=C(Cc1cccs1)N1CC2CC(C1)[C@H]1CCCC(=O)N1C2 (some centres not stated),-23.4%
CCCNC(=O)C1COC2(CCN(C(=O)c3ccccc3Cl)CC2)N1C(=O)c1cccc(F)c1 (configuration not stated),-17.1%
COc1cc2c(cc1OCc1ccccc1)N(C(=O)c1ccccc1OC)CC21CCN(C)CC1,3.98µM*
O=C(O)c1ccc(CN2CC[C@@H](c3ccc4ccccc4c3)[C@H](O)C2)cc1,-25.4%
CCn1ncc(N2CCC(NC(=O)Cc3ccccc3F)CC2)cc1=O,-29.2%
CCOc1ccc(Br)cc1S(=O)(=O)Nc1cccc(-c2ccc(OC)nn2)c1,4.6%
CCOC(=O)c1cnc2ccc(OCC)cc2c1NCCc1ccc(OC)c(OC)c1,4.47µM*
SMILES,Pf Dd2 growth
CN(C)C(=O)c1n[nH]c2c1CN(C(=O)c1cc(F)cc(F)c1)CC2,i
Cc1cc(C)c(/C=C/c2onc(C)c2S(=O)(=O)N2CCC(C(=O)NCc3ccco3)CC2)c(C)c1,11.2µM*
COCCNC(=O)CCc1c(C)nn(-c2ccc(F)cc2)c1Oc1ccc(F)cc1F,i
COc1ccccc1OCCn1c(-c2ccc(Cl)cc2)nc2ccccc2c1=O,-10.1%
O=c1[nH]c(N2CCOCC2)nc2c1CCN(S(=O)(=O)c1ccc3c(c1)CCC3)CC2,21.9%[5.79 µM]
CC[C@H]1CN2CC[C@H]1C[C@@H]2CN(Cc1ccc(SC)cc1)Cc1ccc(SC)cc1,3.55µM*
COc1ccc(CN2CCCC3(C2)C(=NC2CCCCC2)NC(=O)N3c2cccc(OC)c2)cc1 (configuration not stated),8.91µM*
O=C1COC[C@H]([C@H](O)c2ccc(NS(=O)(=O)c3ccc(F)cc3)cc2)N1,-3.3%[44.1 µM]
O=C(O)C1CN(CC2CC2)CCN(C(=O)c2cc(=O)[nH]o2)C1 (configuration not stated),-1.7%
CCOc1cccc(-c2noc(-c3ncn4c3COC(c3ccc(F)cc3)C4)n2)c1 (configuration not stated),-23.4%
Cc1cccc(C)c1NC(=O)CN1C(=O)NC2(CCCCC2)C1=O,17.7%
CCSc1nc2ccccc2c(OCc2cc(C(=O)OC)ccc2OC)c1C(=O)OC,-9.2%
Cc1ccc(NC(=O)CN2C(=O)CCSc3ccc(S(=O)(=O)N4CCCC4)cc32)cc1C,12.7%
Cc1ccc(C(=O)N2CCc3sc(C(=O)NCc4ccc(N(C)C)cc4)cc3C2)cc1,-20.2%
CC(C)NC(=O)NC[C@H]1C[C@@H]2CCN1C[C@@H]2c1cc(-c2ccc3ccccc3c2)nn1C,6.31µM*
O=c1[nH]c(N2CCOCC2)nc2c1CCN(Cc1ccc(F)cc1)CC2,23.0%[5.79 µM]
COc1ccc(-n2ncc(C(=O)NCCc3ccsc3)c2C2CCN(C(=O)OC(C)(C)C)CC2)cc1,-27.3%
O=C(c1ccn[nH]1)N1C[C@@H](COCC2CC2)[C@H](c2ccncc2)C1,i
COc1ccc(C2(C(=O)N3C[C@@H](CO)[C@H](c4nc(C)no4)C3)CC2)cc1,27.2%
O=C(Cn1nc2n(c1=O)CCCC2)NCc1ccccc1Cl,i
COc1cccc(S(=O)(=O)N2CC(n3cc(C(=O)NCc4ccccc4)nn3)C2)c1,7.0%
Cc1ccc(-c2nc(C)c(CCNC(=O)c3ccccc3Br)s2)cc1,-10.8%
CC(=O)NCCC(=O)N1Cc2ccccc2CC2(CCCN(CC3CCCC3)C2)C1 (configuration not stated),-18.5%
CC1=C[C@@H](CNS(=O)(=O)Cc2ccccc2)[C@H](C(C)C)C[C@H]1CC(=O)N1CCOCC1,i
COc1cncc(Nc2cnc3ccc(-c4ccccc4OC)nn23)c1,2.51µM*
SMILES,Pf Dd2 growth
Cc1cc(C)nc(NC(=NCCc2c[nH]c3ccc(Cl)cc23)NC(=O)c2ccccc2C)n1,-4.2%
COc1cccc(N2C(=O)NC(=NC3CCCCC3)C23CCN(Cc2cccnc2)C3)c1 (configuration not stated),-24.0%
O=C(c1cccc(-n2cnnc2)c1)N1CCCC(O)(CN2CCCC2)C1 (configuration not stated),-7.9%
COc1ccc(CC(=O)NC2CCN(c3cc(-c4ccc(F)cc4)[nH]n3)CC2)cc1OC,i
COc1cccc(N2CC(C(=O)NCCCc3ccccc3)NC2=O)c1 (configuration not stated),i
Cc1nnc2n1C(C)CN(C(=O)CCCn1cnc3ccccc3c1=O)C2 (configuration not stated),-10.0%
COc1ccc(C[C@H](NC(=O)C2=C[C@@H](NC(=O)c3ccc(OC)cc3)[C@@H](O)[C@H](O)C2)C(N)=O)cc1,13.6%
CNC(=O)CC1C(=O)NCCN1C(=O)c1cc(COc2ccccc2)[nH]n1 (configuration not stated),-4.2%
CC[C@H]1CN2CC[C@H]1C[C@@H]2CNC(=O)c1ccc2ccccc2c1,i
CC(C)CN1Cc2ccccc2-n2ccnc2C12CCN(C(=O)C(C)C)CC2,-20.9%[5.79 µM]
C[S+](=O)([O-])N1Cc2ccccc2CC12CN(C(=O)Nc1ccccc1)C2,-21.7%
Cc1nc2scc(CC(=O)NC3CCCCC3)n2c(=O)c1-c1cc(C)n(-c2ccccc2F)n1,i
Cc1ccc(CNc2nc3ccccc3c3nc(-c4cccc(C)c4)nn23)cc1,8.2%
COCCCNC(=O)CSc1nc2cc(OC)c(OC)cc2c2nc(-c3ccccc3)nn12,-22.2%
CS(=O)(=O)CCN1C[C@@H](C(=O)O)[C@H](c2cccnc2)C1,-5.8%
COc1cc(CN2CCc3nc(N4CCN(c5ccccc5F)CC4)ncc3C2)ccc1OC(C)C,-12.6%
CN1C(=O)COC[C@@H]1[C@H](O)c1ccc(NC(=O)Nc2ccccc2)cc1,-16.7%[44.1 µM]
COc1ccc(-c2noc(N3CCC(C(=O)Nc4ccc(F)cc4Cl)CC3)n2)cc1,38.0%
Cn1nc(-c2ccc3ccccc3c2)cc1[C@H]1CN2CC[C@H]1C[C@@H]2CNS(=O)(=O)c1cccs1,12.6µM*
O=C1NC(=NC2CCCC2)C2(CCCN([S+](=O)([O-])c3cccc(C(F)(F)F)c3)C2)N1c1cccnc1 (configuration not stated),-28.8%
O=C(NCc1ccco1)[C@H]1CN2CCC1C[C@@H]2Cn1cc(CO)nn1 (some centres not stated),23.2%[44.1 µM]
CCOc1ccc(C(=O)NCC(c2ccc3c(c2)OCO3)N2CCN(c3ccc(F)cc3)CC2)cc1 (configuration not stated),11.2µM*

# Screening data (PubChem BioAssay)
